Several values for one entry are separate records, joined by “and”; a condition that tells them apart may be missing. Equal entries are not always repeated. Results filed as inconclusive are left out. Some compounds were tested as several samples or in several runs, with calls that do not always agree. Activity calls are given as the source filed them. How the source made its calls, unless noted: active means hit-call score of the fitted dose curve at least 0.9, where 1 is the maximum; inactive means score below 0.9.
Experiments:
[1] = biological target: Estrogen-related receptor gamma (Homo sapiens) (UniProt P62508); test: ATG_ERRg_TRANS: Attagene TRANS-FACTORIAL HepG2 Assay for human Estrogen-Related Receptor gamma (ERRg) (AID 2282977; active means hit-call score of the fitted dose curve at least 0.9, where 1 is the maximum;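 further: hits increase reporter signal over DMSO so potencies reflect activators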); conditions: HepG2 Attagene TRANS reporter, ERRg transactivation
In short: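 Induction of reporter transcripts through a chimeric NR-Gal4 protein is quantified in transfected human HepG2 liver cells after 24 h chemical exposure, using RT-PCR with capillary electrophoresis detection and DMSO as baseline.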

[2] = biological target: Glucocorticoid receptor (Homo sapiens) (UniProt P04150); test: ATG_GR_TRANS: Attagene TRANS-FACTORIAL HepG2 Assay for human Glucocorticoid Receptor (GR) (AID 2282978; active means hit-call score of the fitted dose curve at least 0.9, where 1 is the maximum;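 further: activators score as hits since higher reporter transcript over DMSO is fitted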); conditions: HepG2 Attagene TRANS GR reporter, mRNA transcription
In short: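 HepG2 cells transiently transfected with multiplexed reporter units in which chimeric NR-GAL4 proteins drive GAL4-UAS reporters; 24 h compound exposure. Reporter mRNA measured by RT-PCR, 6-FAM labelling, HpaI digestion and capillary electrophoresis; gain-of-signal fitted versus DMSO.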

[3] = biological target: Bile acid receptor (Homo sapiens) (UniProt Q96RI1); test: ATG_FXR_TRANS: Attagene TRANS-FACTORIAL HepG2 Assay for Farnesoid X Receptor (FXR) (AID 2282979; active means hit-call score of the fitted dose curve at least 0.9, where 1 is the maximum;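 further: hits raise reporter mRNA above DMSO so AC50 marks FXR activation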); conditions: HepG2 Attagene TRANS FXR-GAL4 reporter transcription
In short: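 Transient transfection of HepG2 with multiplexed GAL4-UAS reporter units; exogenous FXR-GAL4 chimera. Dose 24 h → TriZol RNA → oligo(dT) RT → PCR, 6-FAM primer extension, HpaI cut → CE. Gain vs DMSO.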

[4] = ATG_M_06_TRANS: Attagene TRANS-FACTORIAL HepG2 Assay for M06 Transcription Factor (Internal Marker) (AID 2282983; active means hit-call score of the fitted dose curve at least 0.9, where 1 is the maximum); conditions: HepG2 Attagene TRANS M06 internal marker reporter
In short: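 Background control endpoint: reporter mRNA from transiently transfected HepG2 after 24 h dosing, detected by RT-PCR with capillary electrophoresis fluorescence. Analysed for gain versus DMSO.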

[5] = biological target: Transcriptional activator Myb (Homo sapiens) (UniProt P10242); test: ATG_Myb_CIS: Attagene CIS-FACTORIAL HepG2 Assay for human Myeloblastosis (Myb) Proto-Oncogene Transcription Factor (AID 2282986); conditions: HepG2 Attagene CIS-FACTORIAL Myb reporter transcription; actives raise or lower the signal
In short: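 HepG2 cells were transiently transfected with cis-regulated multiple reporter transcription units reflecting endogenous Myb activity, then exposed to compound for 24 hours. Reporter mRNA was measured by RT-PCR with capillary electrophoresis; bidirectional fitting versus DMSO baseline.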

[6] = biological target: Nuclear respiratory factor 1 (Homo sapiens) (UniProt Q16656); test: ATG_NRF1_CIS: Attagene CIS-FACTORIAL HepG2 Assay for human Nuclear Respiratory Factor 1 (NRF1) Orphan Gene (AID 2282987); conditions: HepG2 NRF1 cis-element reporter, Attagene multiplex; actives raise or lower the signal
In short: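 HepG2 cells transiently transfected with multiple reporter transcription units under cis-regulatory promoter control, so endogenous transcription-factor activity is read. After 24 h compound exposure, reporter mRNA quantified by RT-PCR, fluorescent labelling, HpaI digestion and capillary electrophoresis; bidirectional fitting versus DMSO.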

[7] = ATG_NFI_CIS: Attagene CIS-FACTORIAL HepG2 Assay for human Nuclear Factor I (NFI) (AID 2282989); conditions: HepG2 cis-regulatory reporter, NFI response element transcription; actives raise or lower the signal
In short: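 After transient transfection of HepG2 with cis-promoter reporter constructs and 24 h dosing, RNA is reverse-transcribed, amplified, 6-FAM end-labelled and HpaI-digested before capillary analysis. Bidirectional curve fitting against DMSO.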

[8] = biological target: Myc proto-oncogene protein (Homo sapiens) (UniProt P01106); test: ATG_Myc_CIS: Attagene CIS-FACTORIAL HepG2 Assay for human Myelocytomatosis (Myc) Proto-Oncogene Transcription Factor (AID 2282990); conditions: HepG2, Attagene cis-reporter transcription factor activity; actives raise or lower the signal
In short: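 HepG2 cells transiently transfected with multiple cis-promoter-driven reporter transcription units, so endogenous TF activity is read. After 24 h compound exposure, reporter mRNA was quantified by RT-PCR, 6-FAM labelling, HpaI digestion and capillary electrophoresis; bidirectional fit versus DMSO.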

[9] = ATG_NF_kB_CIS: Attagene CIS-FACTORIAL HepG2 Assay for human Nuclear Factor Kappa B (NF-kB) (AID 2282991); conditions: HepG2 Attagene cis-factorial NF-kB reporter mRNA; actives raise or lower the signal
In short: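 HepG2 cells transiently transfected with multiplexed cis-element reporter units measuring endogenous transcription factor activity; reporter mRNA read 24 h after dosing by RT-PCR, fluorescent labelling, HpaI digestion and capillary electrophoresis. Bidirectional fit against DMSO baseline.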

[10] = ATG_NRF2_ARE_CIS: Attagene CIS-FACTORIAL HepG2 Assay for human Nuclear Factor Erythroid 2 Related Factor 2 (NFR2) response to Antioxidant Response Elements (ARE) (AID 2282992); conditions: HepG2 Attagene ARE/NRF2 reporter, transcription factor activity; actives raise or lower the signal
In short: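 Using transiently transfected HepG2 cells exposed for 24 h, reporter mRNA levels were determined by RT-PCR with fluorescent primer extension and capillary electrophoresis, analysed for gain or loss of signal against DMSO.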

[11] = ATG_Oct_MLP_CIS: Attagene CIS-FACTORIAL HepG2 Assay for human Octamer-Binding Transcription Factor (Oct) (AID 2282993); conditions: HepG2 Attagene cis-factorial Oct reporter, mRNA; actives raise or lower the signal
In short: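 Cells of the HepG2 line express promoter-controlled reporter sequences whose mRNA levels, after 24 h treatment, are measured by RT-PCR and capillary electrophoresis. Increases and decreases are scored relative to DMSO.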

[12] = biological target: Cellular tumor antigen p53 (Homo sapiens) (UniProt P04637); test: ATG_p53_CIS: Attagene CIS-FACTORIAL HepG2 Assay for human p53 Transcription Factor (AID 2282994); conditions: HepG2 p53 cis-element reporter, Attagene mRNA; actives raise or lower the signal
In short: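 In HepG2 cells, reporter transcription units under cis-regulatory promoters were transiently introduced. Following 24 h treatment, RNA was processed to labelled, digested cDNA fragments read by capillary electrophoresis; fitting was bidirectional versus DMSO.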

[13] = BSK_3C_TissueFactor: BioMAP Diversity Plus: 3C Assay for Tissue Factor Biomarker Activity (AID 2282997); conditions: BioMAP 3C HUVEC, tissue factor biomarker readout; actives raise or lower the signal
In short: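 After a 24 h chemical exposure of primary human umbilical vein endothelial cells, Tissue Factor levels were quantified by ELISA.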

[14] = BSK_3C_uPAR: BioMAP Diversity Plus: 3C Assay for Urokinase-type plasminogen activator receptor (uPAR) Biomarker Activity (AID 2282998); conditions: BioMAP 3C HUVEC, uPAR biomarker ELISA; actives raise or lower the signal
In short: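 Endothelial primary cells of human umbilical vein origin received test chemical; 24 h later uPAR was assayed by ELISA. Fitting was bidirectional, DMSO as negative control.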

[15] = BSK_3C_VCAM1: BioMAP Diversity Plus: 3C Assay for Vascular cell adhesion molecule 1 (VCAM1) Biomarker Activity (AID 2282999); conditions: BioMAP 3C HUVEC, VCAM1 ELISA, cytokine-stimulated; actives raise or lower the signal
In short: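 Vascular primary endothelium (human umbilical vein) was exposed to chemicals and assayed 24 h later. VCAM-1 levels came from ELISA, with DMSO serving as baseline for bidirectional fitting.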

[16] = biological target: Oxysterols receptor LXR-alpha (Homo sapiens) (UniProt Q13133); test: ATG_LXRa_TRANS: Attagene TRANS-FACTORIAL HepG2 Assay for human Liver X Receptor alpha (LXRa) (AID 2282980; active means hit-call score of the fitted dose curve at least 0.9, where 1 is the maximum); conditions: HepG2 Attagene TRANS reporter, LXRa transactivation
In short: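 Transfect HepG2 with GAL4-UAS multiplex reporter constructs (TRANS format, chimeric receptor-GAL4); treat 24 h; extract RNA, reverse-transcribe, PCR-amplify, FAM-label, HpaI-digest; resolve fragments by capillary electrophoresis. Upward response vs DMSO.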

[17] = biological target: Oxysterols receptor LXR-beta (Homo sapiens) (UniProt P55055); test: ATG_LXRb_TRANS: Attagene TRANS-FACTORIAL HepG2 Assay for human Liver X Receptor beta (LXRb) (AID 2282981; active means hit-call score of the fitted dose curve at least 0.9, where 1 is the maximum); conditions: HepG2 Attagene TRANS GAL4-LXRb reporter, mRNA
In short: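 Measures induction of a Gal4-driven reporter transcript in HepG2 cells expressing an exogenous LXRb-Gal4 fusion. Cells are exposed to compound for 24 h before RNA isolation and RT-PCR with capillary electrophoresis detection.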

[18] = biological target: Hepatocyte nuclear factor 4-alpha (Homo sapiens) (UniProt P41235); test: ATG_HNF4a_TRANS: Attagene TRANS-FACTORIAL HepG2 Assay for human Hepatocyte Nuclear Factor 4 alpha (HNF4a) (AID 2282982; active means hit-call score of the fitted dose curve at least 0.9, where 1 is the maximum); conditions: HepG2 HNF4a transactivation reporter, mRNA readout
In short: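 In this trans-factorial format, a chimeric HNF4a-GAL4 fusion drives a GAL4-UAS reporter in transfected HepG2 liver cells. After 24 h treatment, reporter mRNA induction is measured by RT-PCR with capillary electrophoresis, relative to DMSO.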

[19] = biological target: Nuclear receptor subfamily 4 group A member 2 (Homo sapiens) (UniProt P43354); test: ATG_NURR1_TRANS: Attagene TRANS-FACTORIAL HepG2 Assay for human Nuclear Receptor Related Protein 1 (NURR1) (AID 2282985; active means hit-call score of the fitted dose curve at least 0.9, where 1 is the maximum); conditions: HepG2 Attagene TRANS reporter, mRNA readout
In short: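 Chimeric NR-Gal4 fusion activity measured in HepG2 after 24 h treatment. Reporter transcripts detected by RT-PCR and capillary electrophoresis fluorescence; positive-direction curve fitting against DMSO.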

[20] = ATG_M_32_TRANS: Attagene TRANS-FACTORIAL HepG2 Assay for M32 Transcription Factor (Internal Marker) (AID 2282984; active means hit-call score of the fitted dose curve at least 0.9, where 1 is the maximum;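 further: transcript level of a background control reporter unit measured by RT-PCR and capillary electrophoresis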); conditions: HepG2 Attagene TRANS M32 internal marker reporter
In short: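 After 24 h dosing of transfected HepG2 cells, total RNA was reverse-transcribed, reporter sequences PCR-amplified, 6-FAM labelled by primer extension and HpaI-digested before capillary electrophoresis. Signal increase over DMSO was fitted.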

Measured: AC50

Chain of Nuclear receptor subfamily 4 group A member 2 (Homo sapiens) (P43354 whole entry, looked up, the tested form may be a part): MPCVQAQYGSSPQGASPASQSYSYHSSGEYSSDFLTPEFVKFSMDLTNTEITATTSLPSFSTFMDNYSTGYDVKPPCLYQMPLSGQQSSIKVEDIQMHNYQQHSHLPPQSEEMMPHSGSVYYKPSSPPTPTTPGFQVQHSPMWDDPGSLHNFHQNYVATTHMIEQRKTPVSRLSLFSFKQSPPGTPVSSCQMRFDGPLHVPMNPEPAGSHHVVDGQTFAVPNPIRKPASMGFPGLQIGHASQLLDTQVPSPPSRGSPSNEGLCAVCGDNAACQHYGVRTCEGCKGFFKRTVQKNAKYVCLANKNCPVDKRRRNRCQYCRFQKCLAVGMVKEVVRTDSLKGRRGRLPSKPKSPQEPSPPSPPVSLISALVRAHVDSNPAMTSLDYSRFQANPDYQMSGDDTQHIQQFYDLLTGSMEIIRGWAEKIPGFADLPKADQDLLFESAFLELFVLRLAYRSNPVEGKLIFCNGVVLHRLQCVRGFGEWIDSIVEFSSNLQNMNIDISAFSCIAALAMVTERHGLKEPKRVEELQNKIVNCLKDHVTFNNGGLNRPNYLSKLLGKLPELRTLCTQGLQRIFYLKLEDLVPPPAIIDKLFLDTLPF
Chain of Estrogen-related receptor gamma (Homo sapiens) (P62508 whole entry, looked up, the tested form may be a part): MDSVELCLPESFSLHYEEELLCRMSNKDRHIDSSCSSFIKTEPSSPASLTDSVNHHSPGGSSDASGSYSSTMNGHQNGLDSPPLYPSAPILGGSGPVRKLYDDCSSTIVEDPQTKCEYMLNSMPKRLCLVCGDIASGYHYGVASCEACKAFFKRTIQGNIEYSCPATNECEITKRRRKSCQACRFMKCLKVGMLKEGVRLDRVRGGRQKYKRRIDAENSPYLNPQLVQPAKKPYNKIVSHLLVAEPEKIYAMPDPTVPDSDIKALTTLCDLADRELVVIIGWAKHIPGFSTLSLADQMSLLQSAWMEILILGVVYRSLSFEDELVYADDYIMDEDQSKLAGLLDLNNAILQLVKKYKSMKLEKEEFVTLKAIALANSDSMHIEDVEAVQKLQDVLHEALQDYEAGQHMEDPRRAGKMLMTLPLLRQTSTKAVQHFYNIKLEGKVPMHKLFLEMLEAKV
Chain of Transcriptional activator Myb (Homo sapiens) (P10242 whole entry, looked up): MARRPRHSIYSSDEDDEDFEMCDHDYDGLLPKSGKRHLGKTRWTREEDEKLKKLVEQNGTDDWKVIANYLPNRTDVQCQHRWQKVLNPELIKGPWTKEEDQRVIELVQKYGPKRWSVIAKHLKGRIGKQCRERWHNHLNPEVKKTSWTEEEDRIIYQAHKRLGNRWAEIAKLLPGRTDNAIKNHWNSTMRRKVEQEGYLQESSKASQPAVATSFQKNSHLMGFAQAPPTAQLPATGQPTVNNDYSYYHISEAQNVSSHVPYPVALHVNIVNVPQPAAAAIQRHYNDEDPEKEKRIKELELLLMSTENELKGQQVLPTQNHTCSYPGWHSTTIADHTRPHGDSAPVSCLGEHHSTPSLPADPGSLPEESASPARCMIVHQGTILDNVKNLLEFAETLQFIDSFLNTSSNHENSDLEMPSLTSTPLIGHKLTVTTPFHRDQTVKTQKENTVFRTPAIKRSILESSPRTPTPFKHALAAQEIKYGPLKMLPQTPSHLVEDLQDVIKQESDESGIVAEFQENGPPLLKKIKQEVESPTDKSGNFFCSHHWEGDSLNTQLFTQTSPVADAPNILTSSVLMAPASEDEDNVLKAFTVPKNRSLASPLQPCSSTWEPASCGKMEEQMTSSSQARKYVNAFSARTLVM
Chain of Glucocorticoid receptor (Homo sapiens) (P04150 whole entry, looked up, the tested form may be a part): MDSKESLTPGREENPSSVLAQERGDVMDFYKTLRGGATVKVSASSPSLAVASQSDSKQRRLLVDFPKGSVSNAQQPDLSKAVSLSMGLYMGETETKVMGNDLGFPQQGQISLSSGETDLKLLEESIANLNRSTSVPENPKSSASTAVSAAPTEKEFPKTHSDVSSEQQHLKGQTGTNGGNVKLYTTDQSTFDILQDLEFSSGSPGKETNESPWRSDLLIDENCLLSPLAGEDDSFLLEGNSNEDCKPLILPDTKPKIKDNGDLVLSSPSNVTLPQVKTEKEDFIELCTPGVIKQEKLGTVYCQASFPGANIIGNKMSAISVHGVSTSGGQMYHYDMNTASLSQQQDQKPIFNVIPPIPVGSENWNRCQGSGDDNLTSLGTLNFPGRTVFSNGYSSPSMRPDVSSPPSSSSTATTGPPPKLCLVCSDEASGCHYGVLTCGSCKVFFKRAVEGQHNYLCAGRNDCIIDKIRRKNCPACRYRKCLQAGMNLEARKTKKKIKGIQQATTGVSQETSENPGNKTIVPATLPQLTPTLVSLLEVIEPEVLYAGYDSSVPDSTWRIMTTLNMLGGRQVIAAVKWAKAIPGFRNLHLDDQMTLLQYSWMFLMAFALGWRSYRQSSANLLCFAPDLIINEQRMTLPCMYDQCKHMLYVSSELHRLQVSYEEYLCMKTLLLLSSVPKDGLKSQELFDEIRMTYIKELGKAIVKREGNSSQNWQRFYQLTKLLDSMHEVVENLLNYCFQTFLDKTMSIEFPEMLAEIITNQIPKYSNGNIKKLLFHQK
Chain of Oxysterols receptor LXR-beta (Homo sapiens) (P55055 whole entry, looked up, the tested form may be a part): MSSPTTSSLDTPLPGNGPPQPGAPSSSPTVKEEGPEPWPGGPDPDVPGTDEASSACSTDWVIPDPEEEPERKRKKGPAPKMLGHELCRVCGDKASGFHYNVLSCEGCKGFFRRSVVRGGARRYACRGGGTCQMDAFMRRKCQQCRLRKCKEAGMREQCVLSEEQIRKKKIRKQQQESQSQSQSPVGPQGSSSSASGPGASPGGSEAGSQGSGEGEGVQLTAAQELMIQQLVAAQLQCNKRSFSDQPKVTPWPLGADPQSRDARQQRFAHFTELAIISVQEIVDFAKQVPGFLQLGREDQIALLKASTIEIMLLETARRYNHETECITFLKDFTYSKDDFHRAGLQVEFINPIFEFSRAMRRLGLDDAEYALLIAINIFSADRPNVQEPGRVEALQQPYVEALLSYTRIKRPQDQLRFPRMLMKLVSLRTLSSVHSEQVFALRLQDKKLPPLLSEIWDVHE
Chain of Bile acid receptor (Homo sapiens) (Q96RI1 whole entry, looked up, the tested form may be a part): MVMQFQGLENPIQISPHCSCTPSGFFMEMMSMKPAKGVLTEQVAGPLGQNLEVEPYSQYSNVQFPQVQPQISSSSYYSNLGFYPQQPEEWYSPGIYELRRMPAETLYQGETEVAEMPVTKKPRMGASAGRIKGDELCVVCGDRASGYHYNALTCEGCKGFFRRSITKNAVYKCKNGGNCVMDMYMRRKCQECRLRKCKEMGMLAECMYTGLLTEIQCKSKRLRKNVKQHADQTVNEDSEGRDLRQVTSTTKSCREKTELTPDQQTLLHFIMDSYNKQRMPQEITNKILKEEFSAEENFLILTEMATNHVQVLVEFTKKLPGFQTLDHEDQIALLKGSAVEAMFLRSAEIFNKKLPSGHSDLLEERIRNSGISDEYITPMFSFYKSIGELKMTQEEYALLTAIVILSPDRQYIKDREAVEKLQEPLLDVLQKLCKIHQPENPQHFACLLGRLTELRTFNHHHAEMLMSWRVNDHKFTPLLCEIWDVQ
Chain of Nuclear respiratory factor 1 (Homo sapiens) (Q16656 whole entry, looked up): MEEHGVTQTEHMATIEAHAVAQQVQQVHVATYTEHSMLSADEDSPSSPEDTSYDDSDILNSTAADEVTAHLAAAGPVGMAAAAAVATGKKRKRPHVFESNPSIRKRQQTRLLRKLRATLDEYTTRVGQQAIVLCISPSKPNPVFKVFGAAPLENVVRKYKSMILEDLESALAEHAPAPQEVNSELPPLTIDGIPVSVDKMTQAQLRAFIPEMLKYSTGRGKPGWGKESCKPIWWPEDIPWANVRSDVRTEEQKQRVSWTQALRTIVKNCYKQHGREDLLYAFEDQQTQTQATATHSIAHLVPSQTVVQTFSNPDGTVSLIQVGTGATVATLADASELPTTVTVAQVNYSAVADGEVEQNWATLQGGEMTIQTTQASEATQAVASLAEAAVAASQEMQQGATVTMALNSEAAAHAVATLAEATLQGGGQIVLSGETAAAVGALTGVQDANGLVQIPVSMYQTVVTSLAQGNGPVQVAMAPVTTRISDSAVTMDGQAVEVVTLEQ
Chain of Myc proto-oncogene protein (Homo sapiens) (P01106 whole entry, looked up): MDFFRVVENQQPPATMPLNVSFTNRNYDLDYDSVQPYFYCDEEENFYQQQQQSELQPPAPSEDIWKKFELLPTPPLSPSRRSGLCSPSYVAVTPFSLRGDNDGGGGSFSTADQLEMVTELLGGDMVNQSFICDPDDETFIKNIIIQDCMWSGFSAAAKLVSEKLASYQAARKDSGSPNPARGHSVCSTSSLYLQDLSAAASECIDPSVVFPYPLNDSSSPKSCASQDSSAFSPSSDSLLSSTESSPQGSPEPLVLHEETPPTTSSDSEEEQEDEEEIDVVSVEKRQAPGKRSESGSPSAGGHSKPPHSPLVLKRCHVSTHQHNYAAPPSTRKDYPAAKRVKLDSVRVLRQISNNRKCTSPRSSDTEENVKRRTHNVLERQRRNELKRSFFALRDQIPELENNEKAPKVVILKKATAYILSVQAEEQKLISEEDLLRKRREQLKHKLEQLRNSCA
Chain of Cellular tumor antigen p53 (Homo sapiens) (P04637 whole entry, looked up, the tested form may be a part): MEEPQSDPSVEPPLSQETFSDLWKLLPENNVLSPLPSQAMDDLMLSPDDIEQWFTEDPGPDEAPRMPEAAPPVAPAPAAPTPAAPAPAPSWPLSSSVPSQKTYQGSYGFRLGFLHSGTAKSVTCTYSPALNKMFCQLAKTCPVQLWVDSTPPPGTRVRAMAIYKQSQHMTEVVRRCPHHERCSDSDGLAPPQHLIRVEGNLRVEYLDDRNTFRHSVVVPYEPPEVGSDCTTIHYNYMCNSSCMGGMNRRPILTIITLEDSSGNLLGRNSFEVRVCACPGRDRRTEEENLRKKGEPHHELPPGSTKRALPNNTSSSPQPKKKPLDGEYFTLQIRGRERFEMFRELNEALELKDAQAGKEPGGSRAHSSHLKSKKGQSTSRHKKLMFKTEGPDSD

NC(=O)C(F)(F)C(F)(F)F
not listed: [16] | [17] | [18] | [19] | [20]
inactive: all other assays above

O=C(O)C(F)(F)C(F)(F)C(=O)O
not listed: [2] | [10] | [20]
inactive: all other assays above

CCCCOCC1CO1 (stereo unspecified)
inactive: [1] | [18] | [19] | [5] | [6] | [7] | [8] | [10] | [11] | [12]

O=[N+]([O-])c1ccc(Cl)c(Cl)c1
active: [10] 100 µM
not listed: [2] | [12] | [14] | [16] | [18] | [19] | [20]
inactive: all other assays above

OCC(F)(F)OC(F)(F)C(F)(F)OC(F)(F)C(F)(F)OC(F)(F)F
active: [12] 76.8 µM | [13] 30 µM and 47.3 µM | [15] 36.1 µM and 50.3 µM
inactive: [1] | [3] | [16] | [17] | [18] | [4] | [20] | [19] | [5] | [6] | [7] | [8] | [9] | [10] | [11] | [12]

CCOC(=O)c1ccccc1N
not listed: [1] | [9] | [12] | [13] | [14] | [15] | [18] | [19]
inactive: all other assays above

CCOP(=S)(NC(C)C)Oc1ccccc1C(=O)OC(C)C (stereo unspecified)
active: [19] 57.4 µM
not listed: [9] | [16] | [17] | [20]
inactive: all other assays above

CCCCCCCc1ccc(O)cc1
active: [13] 38 µM | [15] 35.1 µM
not listed: [1] | [3] | [10] | [12] | [14] | [16]
inactive: all other assays above

CCOP(=S)(S)OCC
active: [10] 67.4 µM
not listed: [1] | [2] | [9] | [14] | [18]
inactive: all other assays above

Reference: PubChem BioAssay (EPA / NIEHS)
